PubChem BioAssay (Tox21)
“And” between values parts separate entries of the source, which are not always exact repeats. Identical values can stand only once. Inconclusive results are not listed. A call without a number means that no potency is given here. Some structures have more than one record in an assay (separate samples or runs), and their calls can disagree. The source made the active and inactive calls. Unless noted, calls follow the shape of the dose curve; as a rule, active = well fitted curve in the direction sought with a large enough effect in the repeat runs; inconclusive = weak or mixed curves; inactive = no such curve, though single readings can be large; an effect the other way counts as inactive or inconclusive.

Legend:
[1] = qHTS assay to identify small molecule agonists of the estrogen receptor alpha (ER-alpha) signaling pathway in the presence of an antagonist - cell viability counter screen (AID 1259386);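 also: cells exposed to compounds for 22 h at 37 °C before the viability read; nearly all actives have a fitted effect of over 30% in size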; also: potency is read from the fitted curve at half-maximal effect
Outline: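 Using estrogen-depleted VM7Luc4E2 cells, the 15-concentration compound series was applied together with 10.0nM ICI-182,780 and incubated 22hr at 37C/5% CO2. Cell viability was then scored by CellTiter-Fluor.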

[2] = target: Progesterone receptor (Homo sapiens) (UniProt P06401); experiment: qHTS assay to identify small molecule agonists of the progesterone receptor (PR) signaling pathway (AID 1346784; calls by dose curve; also: nearly all actives have a fitted effect of over 30% in size)
Outline: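 Cells (PR-UAS-bla HEK 293T, GripTite) were plated in assay medium containing 2% charcoal-stripped FBS and incubated 6 hr. Test compounds in DMSO were added for 16 hr at 37C. FRET substrate was then loaded for 2 hr at room temperature before fluorescence reading.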

[3] = qHTS assay to identify small molecule agonists of the progesterone receptor (PR) signaling pathway - cell viability counter screen (AID 1346799; calls by dose curve; also: nearly all actives have a fitted effect of over 45% in size; also: potency is read from the fitted curve at half-maximal effect)
Outline: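 Cells (PR-UAS-bla HEK293T) are plated at 3,000/well in 2% charcoal-stripped FBS medium, rested 6 hr, dosed and incubated 16 hr at 37C. CellTiter-Glo is then added and luminescence measured after 30 min at room temperature.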

[4] = qHTS assay to identify small molecule antagonists of the TGF-beta/Smad signaling pathway - cell viability counter screen (AID 1346824); also: nearly all actives have a fitted effect of over 50% in size
Outline: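 Cytotoxicity counter-screen run in the same wells as the beta-lactamase Smad reporter read: CellTiter-Glo luminescence after 30 min at room temperature. HEK 293T SBE-bla cells had 5 hr compound exposure at 37 C with TGF-beta1 (0.25 ng/mL stock).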

[5] = qHTS assay to identify small molecule agonists of the TGF-beta/Smad signaling pathway - cell viability counter screen (AID 1346829); also: top concentration of the series differs between compounds; nearly all actives have a fitted effect of over 45% in size
Outline: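 SBE-bla HEK 293T cells plated overnight, compound exposure 5 hr at 37 C. Viability read in the same wells by CellTiter-Glo luminescence after 30 min at room temperature, following the beta-lactamase read.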

[6] = qHTS assay to identify small molecule agonists of the TGF-beta/Smad signaling pathway (AID 1346859; active = well fitted activation curve with a large enough effect in the signal ratio in the repeat runs, not every such curve was filed as active; the % refers to the signal ratio; also: series mostly up to about 77 µM)
Outline: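 Reporter line: HEK 293T with stably integrated SBE-controlled beta-lactamase. Compound exposure lasts 5 hr at 37 C and 5% CO2; substrate loading follows for 2 hr at room temperature, with emission read at 460 and 530 nm.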

[7] = target: Thyrotropin-releasing hormone receptor (Homo sapiens) (UniProt P34981); experiment: qHTS assay to identify small molecule antagonists of the thyrotropin-releasing hormone receptor (TRHR) signaling pathway (AID 1346877; active = well fitted inhibition curve with a large enough effect in the repeat runs, not every such curve was filed as active; also: potency is read from the fitted curve at half-maximal effect)
Outline: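 Calcium signal in dye-loaded TRHR/HEK293 cells; compounds added 5 min before TRH (1 nM final); fluorescence monitored 3 min at 1 s steps.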

[8] = target: Thyrotropin-releasing hormone receptor (Homo sapiens) (UniProt P34981); experiment: qHTS assay to identify small molecule agonists of the thyrotropin-releasing hormone receptor (TRHR) signaling pathway (AID 1346891; calls by dose curve; also: potency is read from the fitted curve at half-maximal effect;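 as to activation: HEK293 cells expressing TRHR with calcium dye readout; series mostly up to about 58 µM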)
Outline: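 Cells: TRHR-Hek293, seeded and incubated 18 h. Dye loading: 2 h at 37 °C. Compound added from DMSO stock by pin tool. Read-out: kinetic calcium fluorescence over 3 min.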

[9] = Human pregnane X receptor (PXR) small molecule agonists, qHTS cell viability counter screen (AID 1346977); also: nearly all actives have a fitted effect of over 50% in size; also: potency is read from the fitted curve at half-maximal effect
Outline: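 Cytotoxicity counter screen run in the same wells as the PXR luciferase assay, using PXR-Luc HepG2 cells in charcoal-stripped serum medium. Viability: CellTiter-Fluor fluorescence after 24hr compound treatment.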

[10] = Caspase-3/7 induction in CHO-K1 cells by small molecules, qHTS cell viability counter screen (AID 1346979); also: nearly all actives have a fitted effect of over 35% in size; also: potency is read from the fitted curve at half-maximal effect
Outline: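 Cytotoxicity counter screen run in parallel with the caspase-3/7 assay: CHO-K1 cells, 16hr compound treatment at 37C, then CellTiter-Fluor for 1hr before fluorescence reading.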

[11] = Caspase-3/7 induction in CHO-K1 cells by small molecules, qHTS assay (AID 1346980); also: nearly all actives have a fitted effect of over 15% in size; also: potency is read from the fitted curve at half-maximal effect
Outline: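 Luminescent Caspase-Glo 3/7 read (30min, room temperature) quantified apoptosis induction. Cells were wild-type CHO-K1, treated with compound for 17hr at 37 C and 5% CO2.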

[12] = Caspase-3/7 induction in HepG2 cells by small molecules, qHTS cell viability counter screen (AID 1346981); also: nearly all actives have a fitted effect of over 30% in size; also: potency is read from the fitted curve at half-maximal effect
Outline: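 After a 5-hr attachment period at 37 C and 5% CO2, wild-type HepG2 cells received compounds in DMSO. Sixteen hours later CellTiter-Fluor was dispensed and the fluorescent signal quantified after a further hour.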

[13] = target: Nuclear receptor subfamily 1 group I member 2 (Homo sapiens) (UniProt O75469); experiment: Human pregnane X receptor (PXR) small molecule agonists, qHTS assay (AID 1346982); also: nearly all actives have a fitted effect of over 35% in size; also: potency is read from the fitted curve at half-maximal effect
Outline: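 Tox21 qHTS; PXR-Luc HepG2; compounds pinned from DMSO; 24 hr, 37 C; ONE-Glo luciferase detection, 30 min room temperature.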

[14] = target: Nuclear receptor subfamily 1 group I member 2 (Rattus norvegicus) (UniProt Q9R1A7); experiment: Rat pregnane X receptor (rPXR) activation by small molecules, qHTS assay (AID 1346983); details: rPXR luciferase reporter cells, One-Glo luminescence, 24 h; stronger effect = higher value; also: nearly all actives have a fitted effect of over 20% in size
Outline: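 Luminescent readout (One-Glo luciferase, 30 min room temperature) followed 24 hr compound treatment at 37 C of rPXR cells plated 2,000 per well and preincubated 5hr; qHTS format with compounds delivered in DMSO.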

[15] = target: Nuclear receptor subfamily 1 group I member 2 (Homo sapiens) (UniProt O75469); experiment: CYP3A4 induction through human pregnane X receptor (PXR) by small molecules, qHTS assay (AID 1346984); also: nearly all actives have a fitted effect of over 40% in size
Outline: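 Cells (DPX-2; HepG2 with PXR element plus CYP3A4-promoter luciferase) settled 5hr, then were treated 24hr at 37C. A 3hr, 3uM-final Luciferin-IPA step preceded luminescence measurement with One-Glo.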

[16] = target: Nuclear receptor subfamily 1 group I member 2 (Homo sapiens) (UniProt O75469); experiment: Human pregnane X receptor (PXR) activation by small molecules, qHTS assay (AID 1346985); also: nearly all actives have a fitted effect of over 40% in size; also: potency is read from the fitted curve at half-maximal effect
Outline: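 DPX-2 cells (HepG2 co-transfected with a PXR response element and a CYP3A4-promoter luciferase construct) were seeded at 2,000 per well, rested 5 hr at 37C, then exposed to DMSO-dissolved compounds for 24 hr. Activation was read as luciferase luminescence.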

[17] = target: Cytochrome P450 2D6 (Homo sapiens) (UniProt P10635); experiment: Cytochrome P450 Family 2 Subfamily D Member 6 (CYP2D6) small molecule antagonists: luciferase reporter qHTS assay (AID 1671196); also: nearly all actives have a fitted effect of over 50% in size; also: potency is read from the fitted curve at half-maximal effect
Outline: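 Room-temperature luminescent CYP2D6 activity assay: compound preincubated 10 min with enzyme–substrate mix, NADPH-initiated reaction 1 h, detection reagent 20 min before reading.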

[18] = target: Progesterone receptor (Homo sapiens) (UniProt P06401); experiment: qHTS assay to identify small molecule antagonists of the progesterone receptor (PR) signaling pathway (AID 1346795; active = well fitted inhibition curve with a large enough effect in the signal ratio in the repeat runs, not every such curve was filed as active; the % refers to the signal ratio; also: potency is read from the fitted curve at half-maximal effect)
Outline: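 Antagonist mode: compounds tested against 1 nM (final) promegestone stimulation in HEK293T cells expressing PR-UAS-bla reporter, 16 hr at 37C, 5% CO2; beta-lactamase activity detected via B/G FRET substrate after 2 hr at room temperature.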

[19] = Caspase-3/7 induction in HepG2 cells by small molecules, qHTS assay (AID 1346978); also: nearly all actives have a fitted effect of over 15% in size; also: potency is read from the fitted curve at half-maximal effect
Outline: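 Caspase-3/7 induction was measured by Caspase-Glo 3/7 luminescence (30 min, room temperature) after a 17 hr compound exposure of wild-type HepG2 cells seeded at 2,000 per well and pre-incubated 5 hr.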

[20] = qHTS assay to identify small molecule antagonists of the progesterone receptor (PR) signaling pathway - cell viability counter screen (AID 1346798); also: nearly all actives have a fitted effect of over 50% in size; also: potency is read from the fitted curve at half-maximal effect
Outline: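 Counter screen for cytotoxicity: viability of PR-UAS-bla HEK293T cells was measured with CellTiter-Glo luminescence following 16 hr compound exposure in the presence of R5020.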

Sequence of Thyrotropin-releasing hormone receptor (Homo sapiens) (P34981 whole entry, looked up): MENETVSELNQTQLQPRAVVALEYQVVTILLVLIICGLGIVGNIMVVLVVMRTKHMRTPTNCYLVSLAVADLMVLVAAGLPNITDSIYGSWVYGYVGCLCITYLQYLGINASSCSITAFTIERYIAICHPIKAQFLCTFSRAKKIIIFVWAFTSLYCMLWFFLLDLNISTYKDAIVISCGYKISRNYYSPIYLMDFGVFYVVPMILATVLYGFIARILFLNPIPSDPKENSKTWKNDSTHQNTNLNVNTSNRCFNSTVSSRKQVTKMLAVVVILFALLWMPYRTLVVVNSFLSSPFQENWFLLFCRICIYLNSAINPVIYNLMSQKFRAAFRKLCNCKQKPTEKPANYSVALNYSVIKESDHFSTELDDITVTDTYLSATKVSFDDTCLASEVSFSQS
Sequence of Nuclear receptor subfamily 1 group I member 2 (Rattus norvegicus) (Q9R1A7 whole entry, looked up): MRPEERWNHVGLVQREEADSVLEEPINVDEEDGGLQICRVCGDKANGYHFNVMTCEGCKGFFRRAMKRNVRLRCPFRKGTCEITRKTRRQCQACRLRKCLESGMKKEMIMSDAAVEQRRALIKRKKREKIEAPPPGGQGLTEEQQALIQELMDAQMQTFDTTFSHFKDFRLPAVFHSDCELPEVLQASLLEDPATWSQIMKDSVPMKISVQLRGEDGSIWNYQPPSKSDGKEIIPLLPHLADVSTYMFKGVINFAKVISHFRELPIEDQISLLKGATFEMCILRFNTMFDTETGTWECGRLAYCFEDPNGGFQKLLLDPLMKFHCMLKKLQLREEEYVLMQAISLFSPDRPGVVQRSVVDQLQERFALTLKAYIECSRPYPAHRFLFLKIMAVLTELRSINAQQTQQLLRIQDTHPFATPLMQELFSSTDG
Sequence of Progesterone receptor (Homo sapiens) (P06401 whole entry, looked up): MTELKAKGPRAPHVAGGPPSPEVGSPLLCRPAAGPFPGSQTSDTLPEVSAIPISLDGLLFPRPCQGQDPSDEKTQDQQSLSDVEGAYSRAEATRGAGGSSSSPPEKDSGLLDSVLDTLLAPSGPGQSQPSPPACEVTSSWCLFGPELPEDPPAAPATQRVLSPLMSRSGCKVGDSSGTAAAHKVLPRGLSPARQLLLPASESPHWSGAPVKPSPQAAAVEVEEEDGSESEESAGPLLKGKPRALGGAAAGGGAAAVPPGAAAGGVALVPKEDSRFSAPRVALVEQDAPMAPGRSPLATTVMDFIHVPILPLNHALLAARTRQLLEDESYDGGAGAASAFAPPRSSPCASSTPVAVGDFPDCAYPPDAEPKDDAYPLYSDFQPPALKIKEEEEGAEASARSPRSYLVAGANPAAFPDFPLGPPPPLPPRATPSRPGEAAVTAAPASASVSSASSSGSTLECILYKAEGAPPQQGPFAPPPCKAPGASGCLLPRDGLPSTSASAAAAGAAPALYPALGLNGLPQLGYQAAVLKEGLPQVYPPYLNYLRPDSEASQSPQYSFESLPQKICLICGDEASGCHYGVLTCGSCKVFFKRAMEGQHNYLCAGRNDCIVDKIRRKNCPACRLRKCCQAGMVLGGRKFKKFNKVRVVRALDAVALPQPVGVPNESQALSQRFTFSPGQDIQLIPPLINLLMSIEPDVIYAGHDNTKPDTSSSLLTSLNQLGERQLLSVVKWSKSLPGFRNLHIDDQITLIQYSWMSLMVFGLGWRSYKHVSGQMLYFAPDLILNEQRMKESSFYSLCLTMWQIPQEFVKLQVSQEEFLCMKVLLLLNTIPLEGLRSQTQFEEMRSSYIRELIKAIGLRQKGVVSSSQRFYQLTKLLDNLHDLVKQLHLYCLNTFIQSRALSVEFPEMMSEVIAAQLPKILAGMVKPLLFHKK
Sequence of Cytochrome P450 2D6 (Homo sapiens) (P10635 whole entry, looked up): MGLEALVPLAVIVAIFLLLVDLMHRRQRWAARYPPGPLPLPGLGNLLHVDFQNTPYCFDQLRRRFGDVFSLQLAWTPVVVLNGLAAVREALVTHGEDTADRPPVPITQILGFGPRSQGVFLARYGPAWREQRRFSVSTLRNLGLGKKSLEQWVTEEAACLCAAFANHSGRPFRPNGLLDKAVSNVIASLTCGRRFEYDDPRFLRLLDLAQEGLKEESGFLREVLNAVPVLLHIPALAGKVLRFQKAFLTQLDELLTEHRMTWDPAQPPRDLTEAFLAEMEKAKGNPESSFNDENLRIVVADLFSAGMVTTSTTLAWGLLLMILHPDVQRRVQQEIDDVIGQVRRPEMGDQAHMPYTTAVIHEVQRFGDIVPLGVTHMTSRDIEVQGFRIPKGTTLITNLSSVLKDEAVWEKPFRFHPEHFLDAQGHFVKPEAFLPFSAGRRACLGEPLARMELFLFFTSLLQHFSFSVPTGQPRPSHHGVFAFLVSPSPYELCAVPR
Sequence of Nuclear receptor subfamily 1 group I member 2 (Homo sapiens) (O75469 whole entry, looked up): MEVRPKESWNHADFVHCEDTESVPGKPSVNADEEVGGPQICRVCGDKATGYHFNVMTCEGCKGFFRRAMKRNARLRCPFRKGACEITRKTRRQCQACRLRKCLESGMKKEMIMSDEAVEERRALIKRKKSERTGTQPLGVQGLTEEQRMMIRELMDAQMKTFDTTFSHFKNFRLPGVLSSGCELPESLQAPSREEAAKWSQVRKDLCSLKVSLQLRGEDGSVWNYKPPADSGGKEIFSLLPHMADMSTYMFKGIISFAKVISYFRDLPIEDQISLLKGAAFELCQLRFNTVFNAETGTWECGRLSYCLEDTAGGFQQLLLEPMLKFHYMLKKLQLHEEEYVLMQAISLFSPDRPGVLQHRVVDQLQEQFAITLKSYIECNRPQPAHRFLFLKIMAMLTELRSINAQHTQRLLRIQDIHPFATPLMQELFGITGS

SMILES	Potency [1]	Potency [2]	Potency [3]	Potency [4]	Potency [5]	outcome [6]	Potency [7]	Potency [8]	Potency [9]	Potency [10]	Potency [11]	Potency [12]	Potency [13]	max activation [14]	Potency [15]	Potency [16]	Potency [17]	Potency [18]	Potency [19]	Potency [20]
CC(=O)OCC1=C(C(=O)O)N2C(=O)[C@@H](NC(=O)Cc3cccs3)[C@H]2SC1	inactive	inactive	inactive	inactive	inactive	inactive	inactive	inactive	inactive	inactive	inactive	inactive	inactive	-1.19% (inactive)	inactive	inactive	inactive	–	–	–
CCCCCC(=O)O[C@]1(C(C)=O)CC[C@H]2[C@@H]3CCC4=CC(=O)CC[C@]4(C)[C@H]3CC[C@@]21C	inactive	–	–	inactive	–	–	inactive	inactive	43 µM (active)	60.7 µM (active) and 33.5 µM (active)	–	60.7 µM (active)	9.62 µM (active) and 11.9 µM (active)	–	–	–	6.28 µM (active) and inactive	21.1 µM (active)	–	–
CC(=O)CC(=O)Nc1ccc2[nH]c(=O)[nH]c2c1	inactive	inactive	inactive	inactive	inactive	–	inactive	inactive	inactive	inactive	–	–	inactive	–	–	–	inactive	–	inactive	–
C#CC(C)(CC)OC(=O)c1ccccc1C(=O)O (centres undefined)	inactive	inactive	inactive	inactive	inactive	inactive	–	–	inactive	inactive	inactive	inactive	inactive	–	–	–	inactive	–	–	–
CCN(CC)CCOc1ccc(/C(=C(\Cl)c2ccccc2)c2ccccc2)cc1	inactive	–	–	inactive	–	inactive	–	–	39.4 µM (active) and 26.6 µM (active)	55.6 µM (active)	–	55.6 µM (active)	–	–	–	–	–	–	–	–
CC[C@H]1CN2CCc3cc(OC)c(OC)cc3[C@@H]2C[C@@H]1C[C@H]1NCCc2cc(OC)c(OC)cc21	38.7 µM (active)	inactive	inactive	inactive	inactive	inactive	–	–	24.4 nM (active) and 10.6 nM (active)	27.4 nM (active) and 13.3 nM (active)	30.7 µM (active) and inactive	48.7 nM (active) and 16.8 nM (active)	19.4 nM (active) and 8.4 nM (active)	-15.9% (inactive)	inactive	inactive	40.1 µM (active)	–	–	–
Oc1c(Cl)cc(Cl)c(Cl)c1Cc1c(O)c(Cl)cc(Cl)c1Cl	13.3 µM (active)	–	–	inactive	–	inactive	12 µM (active) and 26.9 µM (active)	30.8 µM (active) and 34.7 µM (active) and inactive	2.72 µM (active) and 1.72 µM (active) and 6.68 µM (active)	6.09 µM (active) and 15.4 µM (active) and 8.41 µM (active)	inactive	–	–	-22.6% (inactive)	–	–	inactive	–	inactive	43.1 µM (active)
NC12CC3CC(CC(C3)C1)C2	–	inactive	inactive	inactive	inactive	inactive	–	–	inactive	inactive	inactive	inactive	–	–	–	–	–	inactive	inactive	inactive
CCC[C@H](N[C@@H](C)C(=O)N1[C@H](C(=O)O)C[C@@H]2CCCC[C@@H]21)C(=O)OCC	–	inactive	inactive	inactive	inactive	inactive	–	–	inactive	inactive	inactive	inactive	inactive	–	–	–	inactive	inactive	–	inactive
COc1cc(C(=S)N2CCOCC2)ccc1O	–	inactive	inactive	inactive	inactive	–	–	–	inactive	inactive	inactive	inactive	inactive	-1.33% (inactive)	inactive	inactive	inactive	inactive	inactive	inactive
NC(=Nc1ccccc1)Nc1ccccc1	–	inactive	inactive	inactive	inactive	inactive	10.1 µM (active) and inactive	7.76 µM (active) and 15.1 µM (active)	4.86 µM (active)	inactive	inactive	20.5 µM (active)	3.86 µM (active) and 11.9 µM (active)	-2.33% (inactive)	inactive	inactive	212 nM (active) and 617 nM (active)	inactive	–	inactive
CC(C)CCCCCCc1ccc(O)cc1	27.8 µM (active) and inactive	–	4.94 µM (active) and inactive	–	inactive	inactive	inactive	inactive	50.1 µM (active)	44 µM (active) and 61.1 µM (active)	–	55.4 µM (active)	22.1 µM (active) and 9.69 µM (active)	-6.01% (inactive)	inactive	28.2 µM (active)	40.6 µM (active) and inactive	–	–	6.22 µM (active)
CC(COc1ccccc1)N(CCCl)Cc1ccccc1 (centres undefined)	inactive	inactive	inactive	inactive	inactive	inactive	–	–	inactive	inactive	–	inactive	–	–	–	–	570 nM (active) and 448 nM (active) and 692 nM (active)	–	–	–
O=Nc1ccc(Nc2ccccc2)cc1	inactive	–	–	inactive	inactive	inactive	inactive	inactive	–	7.74 µM (active) and 13.7 µM (active)	inactive	–	61.4 µM (active) and 48.6 µM (active)	–	–	–	28.4 µM (active) and 35.6 µM (active)	54.5 µM (active)	inactive	–
CC(C)(C)c1ccc(O)c(C(C)(C)C)c1	inactive	inactive	–	inactive	–	–	–	inactive	inactive	60.9 µM (active) and 54.5 µM (active)	–	–	inactive	–	–	–	19.9 µM (active)	–	30.5 µM (active) and 54.5 µM (active)	–
CC(C)(C)c1cc(C(C)(C)C)c(O)c(C(C)(C)C)c1	–	inactive	inactive	inactive	inactive	inactive	inactive	inactive	inactive	inactive	inactive	inactive	68.6 µM (active) and inactive	–	–	–	inactive	inactive	–	inactive
